This is part of a sample that, as a whole, favours compounds with a hit. Of some 83,000 tested, about 20% had one in any assay.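 A percent growth of 40 corresponds to 60% growth inhibition; 0 means no net growth; -100 means all cells died. Active threshold: below 10.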 Active and inactive are the calls of the source.

This assay concerns HCC-2998 colon. As to the kind of experiment: NCI-60 one-dose screen, 48 h (100 = growth as untreated, 0 = no growth, -100 = all killed). The note with it: 10 µM.
In the case of `CN1CCN(c2ccc(Nc3nc(N4CCN(S(=O)(=O)c5ccc(F)cc5)CC4)c4sccc4n3)cc2)CC1`, the growth was -90.7% (active).
On to `CCCCCc1ccc(S(=O)(=O)Nc2cc(-c3csc(N(C)C(C)=O)n3)ccc2N2CCN(C)CC2)cc1`, for which the growth is 20.8% (inactive).
Next, `CN1CCN(c2ccc(Nc3nc(NCCCNC(=O)C4CCCCC4)c4sccc4n3)cc2)CC1`: 59.5% (inactive); `N[C@@H](CSSC[C@H](N)C(=O)Nc1ccc(OCC2CCCC2)cc1)C(=O)Nc1ccc(OCC2CCCC2)cc1`: -96.5% (active).
As to `COc1ccc2nc(Cl)c(-c3cc(-c4ccccc4)nc(=O)[nH]3)cc2c1`, the growth is 84.9% (inactive).
For the compound `O=C(Nc1ccc(OCc2ccccc2)cc1)Nc1ccc(Cl)c(C(F)(F)F)c1`, the growth was 21.4% (inactive).
Consider `COc1ccc2[nH]c(O)c(N=NC(=O)COc3ccc(NC(=O)Nc4ccc(Cl)cc4)cc3)c2c1`, for which the growth is -14.3% (active).
Next, `Cc1cc2c(c(O)c1Br)-c1ncoc1C(=O)[C@]1(C)CC[C@H](C(C)C)[C@H]21`: 38.2% (inactive); `CCN1CCN(c2ccc(NC(=O)Nc3ccc4c(c3F)CCN4c3ccnc(C(=O)NC)c3)cc2C(F)(F)F)CC1`: 120% (inactive).
Next, `O=C1Nc2ccc(F)cc2/C1=C/c1cccc(OCc2ccccc2)c1`: 45.8% (inactive).
Regarding `Cc1ccc(NC(=O)c2ccc(-n3c(=O)[nH]c4ccccc4c3=O)cc2)cc1`, the growth was 108% (inactive).
Regarding `O=C(Nc1ccncc1)c1ccc(-n2c(=O)[nH]c3ccccc3c2=O)cc1`, the growth was 107% (inactive).
Regarding `Cc1ccc(-c2cc(-c3cc4ccccc4nc3Cl)[nH]c(=S)n2)cc1`, the growth was 77.3% (inactive).
For `O=C(c1ccc(Cl)cc1)C1[C@H](c2ccc(Br)cc2)[C@@H](c2ccccc2)NC12C(=O)Nc1ccc(Cl)cc12` (some centres undefined), the growth was -94.9% (active).
`O=C(O)CCCCCCCCCCN1C(=O)/C(=C/c2cnc(-c3ccc(Cl)cc3)s2)SC1=S`: the growth is 82.4% (inactive).
Next, `CN1CCN(c2ccc(Nc3nc(N4CCN(S(=O)(=O)c5ccc(Cl)cc5)CC4)c4sccc4n3)cc2)CC1`: -8.56% (active); `CN1CCN(c2ccc(C(=O)/C=C/c3cc(Br)ccc3F)cc2)CC1`: -63.2% (active).
Turning to `O=c1nc(-c2ccccc2)cc(-c2cc3ccccc3nc2Cl)[nH]1`, the growth is 44.9% (inactive).
Next, `CC1=C2C(=C[C@@](C)(CO)[C@@H]2O)/C(=N\N)[C@](C)(O)C12CC2`: -76.6% (active).
Consider `O=C(c1ccc(O)cc1)C1[C@H](c2ccc(Br)cc2)[C@@H](c2ccccc2)NC12C(=O)Nc1ccc(Br)cc12` (some centres undefined), for which the growth is -83.9% (active).
On to `COc1ccc(C=CC(=O)c2ccc(-n3c(C)nc4c(cnn4-c4ccccc4)c3=O)cc2)cc1`, for which the growth was 86.8% (inactive).
For the compound `O=C(c1ccc(O)cc1)C1[C@H](c2ccccc2Br)[C@@H](c2ccccc2)NC12C(=O)Nc1ccc(Cl)cc12` (some centres undefined), the growth is -73.2% (active).
Regarding `O=C(c1ccccc1)n1ccc(-c2cc3cc(Br)ccc3oc2=O)n1`, the growth is 17% (inactive).
Regarding `C#Cc1ccc(S(=O)(=O)Nc2cccc(-c3csc(NC(C)=O)n3)c2)cc1`, the growth was 91.3% (inactive).
As for `O=C(N/N=C/c1ccc(-c2cccc([N+](=O)[O-])c2)o1)c1[nH]c2ccc(Br)cc2c1-c1ccccc1`, the growth is 15% (inactive).
Turning to `O=C(Nc1nc2ccc([N+](=O)[O-])cc2s1)Nc1cc(Cl)ccc1I`, the growth is -41.6% (active).
On to `C=C(c1ccc(OC)c(N)c1)c1cc(C)nc2ccccc12`, for which the growth is 11.4% (inactive).
With `CNC(=O)c1cccc(N2CCc3c2ccc(NC(=O)Nc2ccc(N4CCN(C)CC4)c(C(F)(F)F)c2)c3F)c1`, the growth was -94.1% (active).
As to `COc1ccc([C@H]2C(C(=O)c3ccc(Cl)cc3)C3(N[C@@H]2c2ccccc2)C(=O)Nc2ccc(Br)cc23)cc1` (some centres undefined), the growth was -41% (active).
Turning to `CN1CCN(Cc2ccc(C(=O)Nc3cccc(Nc4ccc5cc(O)ccc5n4)c3)cc2C(F)(F)F)CC1`, the growth was -97.3% (active).
As for `Brc1ccc(/C=N/Nc2ncnc3sc4c(c23)CCN(Cc2ccccc2)C4)cc1`, the growth is 91.4% (inactive).
Next, `COc1ccc(C(C)=C(c2ccc(OCCCN(C)C)cc2)c2ccc(OCCCN(C)C)cc2)cc1`: -91.6% (active); `C=C(C)[C@@H]1CC[C@]2(C(=O)OC)CC[C@]3(C)[C@H](CC[C@@H]4[C@@]5(C)CC[C@H](N)C(C)(C)[C@@H]5CC[C@]43C)[C@@H]12`: -93.6% (active); `CS(=O)(=O)Nc1ccc(-c2ccc3c(c2)ncn3-c2ccc(NC(=O)Nc3ccc(Br)cc3)cc2)cc1`: 18% (inactive).

(Values after PubChem BioAssay (NCI).)
